# Records with an inconclusive call do not appear. Entries that show only a call come without a potency. Activity calls are given as the source filed them. Calls come from the whole dose curve; as a rule, active = well fitted cell-killing curve with a large enough effect; inconclusive = small, poorly fitted or top-dose-only effect; inactive = no such curve, though single readings can be large or run the other way.
# Assay: qHTS of pediatric cancer cell lines to identify multiple opportunities for drug repurposing: Primary screen for Rh41 cells (AID 1347108);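 note: luminescence drop marks cytotoxic hits; nearly all actives have a fitted effect of over 70% in size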
# Details: Rh41 rhabdomyosarcoma viability, CellTiter-Glo luminescence, 48 h; series mostly up to 46 µM
# Summary of the method: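 Cells plated at 500-1,000/well in growth medium, compounds added after 5 h. MIPE tested at 11 points (from 0.78 nM), NPC at 8 points (from 0.59 nM). CellTiter-Glo luminescence after 48 h; concentration-response curves from primary screen.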
row,Compound,Potency
1,O=C(N[C@@H]1N=C(c2ccccc2F)c2cccc3c2N(CC3)C1=O)c1cc2ccccc2[nH]1,inactive
2,Nc1ccc(N)cc1,inactive
3,CC(Cc1ccccc1)NCCCCl (centres undefined),inactive
4,C[C@@H]1CN(C2CCC(C#N)(c3ccc(F)cc3)CC2)CC[C@]1(C(=O)O)c1ccccc1 (some centres undefined),inactive
5,ClCc1cccc(Cl)c1,inactive
6,OC(O)C(Cl)(Cl)Cl,inactive
7,CCOC(=O)c1cncn1C(C)c1ccccc1 (centres undefined),inactive
8,CN(C)C(=O)Oc1cc(OC(=O)N(C)C)cc(C(O)CNC(C)(C)C)c1 (centres undefined),inactive
9,C[C@H]1C(=O)O[C@@H]2CCN3CC=C(COC(=O)[C@](C)(O)[C@]1(C)O)[C@H]23,inactive
10,CC1N=C(N)OC1c1ccccc1 (centres undefined),inactive
11,CCOC(C(=O)OCCN(C)C)(c1ccccc1)c1ccccc1,inactive
12,COP(=O)(OC)C(O)C(Cl)(Cl)Cl (centres undefined),inactive
13,NCc1cccnc1,inactive
14,Oc1ccc2[nH]cc(CCCCN3CC=C(c4ccccc4)CC3)c2c1,inactive
15,c1ccc2nc(N3CCNCC3)ccc2c1,inactive
16,C[C@]12CC[C@H]3[C@@H](CCC4=CC(=O)CC[C@@H]43)[C@@H]1CC[C@@H]2O,inactive
17,CCC(=O)O[C@H]1CC[C@H]2[C@@H]3CCC4=CC(=O)CC[C@]4(C)[C@H]3CC[C@]12C,inactive

row,Compound,Potency
1,C[N+]1(C)[C@@H]2CC[C@H]1CC(OC(=O)C(CO)c1ccccc1)C2 (some centres undefined),inactive
2,CCOC(=O)c1ncn2c1CN(C)C(=O)c1c(I)cccc1-2,inactive
3,C[C@H]1CNCCc2ccc(Cl)cc21,inactive
4,CC(Cc1ccccc1)NCc1ccccc1Cl (centres undefined),inactive
5,COc1ccc(OC)c(CC(C)N)c1 (centres undefined),inactive
6,CC(C)(O)C(Cl)(Cl)Cl,inactive
7,O=C1NCN(c2ccccc2)C12CCN(CCCOc1ccc(F)cc1)CC2,inactive
8,COP(=S)(OC)Oc1ccc(S(N)(=O)=O)cc1,inactive
9,Cc1cccc(Cc2cnc[nH]2)c1C,inactive
10,NC(=O)CN1CCCC1=O,inactive
11,CC#C[C@]1(O)CC[C@H]2[C@@H]3C[C@H](C)C4=CC(=O)CC[C@]4(C)[C@H]3CC[C@@]21C,inactive
12,CNC(=O)Oc1cccc2ccccc12,inactive
13,O=c1[nH]c2cc(Cl)ccc2n1C1CCNCC1,inactive
14,CC(C)[N+](C)(CCC(C(N)=O)(c1ccccc1)c1ccccc1)C(C)C,inactive
15,COc1ccc(CN2CCNCC2)c(OC)c1OC,inactive
16,Cc1nc2ccccc2c(=O)n1-c1ccccc1Cl,inactive
17,CCC1(CC)C(=O)NC(=O)NC1=O,inactive

# Source: PubChem BioAssay (NCATS)
